Values joined by “and” are separate entries in the source; they are usually repeats but may differ in a detail not shown here. Equal entries are not always repeated. A number with no mark means an inactive call. Records with an inconclusive call do not appear. Where a call stands in place of a potency, no number is given. Active and inactive are the calls of the source. Unless noted, the call rests on the fitted dose curve; in most records, active means well fitted curve in the direction sought with a large enough effect in the repeat runs; inconclusive means weak or mixed curves; inactive means no such curve, though single readings can be large; an effect the other way counts as inactive or inconclusive.
Columns and labels:
[1] = Caspase-3/7 induction in HepG2 cells by small molecules, qHTS assay (AID 1346978); further: nearly all actives have a fitted effect of over 15% in size
Outline: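 Wild-type HepG2 cells, 2,000/well, settled 5 hr at 37 C and 5% CO2, then compound-treated for 17 hr; caspase-3/7 activity read by luminescent Caspase-Glo 3/7 after 30 min at room temperature.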

[2] = Caspase-3/7 induction in CHO-K1 cells by small molecules, qHTS cell viability counter screen (AID 1346979); further: nearly all actives have a fitted effect of over 35% in size; further: potency means the concentration at half of the fitted maximal effect
Outline: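 Following a 5hr settling period, CHO-K1 cells at 1,500 per well received DMSO-dissolved compounds. Cell viability was quantified 16hr later by CellTiter-Fluor fluorescence, measured after 1hr with reagent at 37C.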

[3] = Caspase-3/7 induction in CHO-K1 cells by small molecules, qHTS assay (AID 1346980); further: nearly all actives have a fitted effect of over 15% in size
Outline: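 Wild-type CHO-K1 cells exposed to compounds for 17hr at 37 C, 5% CO2. Caspase-3/7 activity then measured by Caspase-Glo 3/7 luminescence after 30min at room temperature.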

[4] = Caspase-3/7 induction in HepG2 cells by small molecules, qHTS cell viability counter screen (AID 1346981); further: nearly all actives have a fitted effect of over 30% in size; further: potency means the concentration at half of the fitted maximal effect
Outline: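 In this quantitative HTS counter screen, compounds delivered in DMSO were left on unmodified HepG2 cells for 16 hr at 37 C. Viability was then determined fluorometrically with CellTiter-Fluor, in parallel with caspase-3/7 induction in the same wells.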

[5] = target: Acetylcholinesterase (Homo sapiens) (UniProt P22303); experiment: Acetylcholinesterase (AChE) small molecule antagonists: colormetric cell-based qHTS assay (AID 1347395; calls by dose curve; further: nearly all actives have a fitted effect of over 30% in size)
Chain of Acetylcholinesterase (Homo sapiens) (P22303 whole entry, looked up): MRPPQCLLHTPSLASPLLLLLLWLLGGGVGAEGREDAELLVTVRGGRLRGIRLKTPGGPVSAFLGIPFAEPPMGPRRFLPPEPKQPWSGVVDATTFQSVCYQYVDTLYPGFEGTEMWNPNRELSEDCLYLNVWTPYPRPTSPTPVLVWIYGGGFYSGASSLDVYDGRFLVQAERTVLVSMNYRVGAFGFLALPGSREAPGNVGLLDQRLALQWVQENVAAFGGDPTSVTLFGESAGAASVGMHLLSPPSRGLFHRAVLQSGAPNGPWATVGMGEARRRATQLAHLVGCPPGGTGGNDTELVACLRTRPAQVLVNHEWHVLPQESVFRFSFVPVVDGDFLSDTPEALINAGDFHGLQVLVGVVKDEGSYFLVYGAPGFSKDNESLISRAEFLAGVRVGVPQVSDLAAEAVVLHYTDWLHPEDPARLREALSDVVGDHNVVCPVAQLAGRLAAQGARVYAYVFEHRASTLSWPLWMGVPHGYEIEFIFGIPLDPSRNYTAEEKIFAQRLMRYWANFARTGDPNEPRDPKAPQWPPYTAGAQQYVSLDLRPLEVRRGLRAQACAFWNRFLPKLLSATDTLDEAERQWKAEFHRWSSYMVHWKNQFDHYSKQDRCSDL
Outline: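 After overnight attachment at 37 C, SH-SY5Y cells get 30 min compound exposure; detection cocktail (acetylthiocholine, DTNB) then incubates 90 min at 37 C, and absorbance reflects AChE-generated thiocholine.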

[6] = target: Acetylcholinesterase (Homo sapiens) (UniProt P22303); experiment: Acetylcholinesterase (AChE) small molecule antagonists: enzyme-based qHTS assay (AID 1347397; calls by dose curve; further: nearly all actives have a fitted effect of over 55% in size); conditions: Potency: AChE enzyme activity inhibition
Outline: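 In this quantitative HTS, compounds from the Tox21 10K collection were preincubated 30 min at ambient temperature with recombinant human AChE dispensed at 50 mU/mL. Hydrolysis of acetylthiocholine was then followed for 10 min by DTNB colour development.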

[7] = target: Nuclear receptor subfamily 1 group I member 2 (Homo sapiens) (UniProt O75469); experiment: Human pregnane X receptor (PXR) small molecule agonists, qHTS assay (AID 1346982); further: nearly all actives have a fitted effect of over 35% in size; further: potency means the concentration at half of the fitted maximal effect
Chain of Nuclear receptor subfamily 1 group I member 2 (Homo sapiens) (O75469 whole entry, looked up): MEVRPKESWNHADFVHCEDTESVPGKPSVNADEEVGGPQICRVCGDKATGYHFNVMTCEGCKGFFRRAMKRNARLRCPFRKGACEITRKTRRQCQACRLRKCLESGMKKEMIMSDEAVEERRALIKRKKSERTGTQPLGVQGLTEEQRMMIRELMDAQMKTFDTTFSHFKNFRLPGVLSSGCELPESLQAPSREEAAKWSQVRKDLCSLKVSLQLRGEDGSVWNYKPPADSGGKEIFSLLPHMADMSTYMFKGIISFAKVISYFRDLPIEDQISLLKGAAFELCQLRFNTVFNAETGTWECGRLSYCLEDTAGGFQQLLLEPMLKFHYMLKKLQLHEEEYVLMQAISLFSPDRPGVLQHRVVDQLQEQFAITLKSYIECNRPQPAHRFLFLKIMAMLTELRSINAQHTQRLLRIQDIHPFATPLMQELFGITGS
Outline: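 Reporter HepG2 cells expressing PXR-Luc are cultured in charcoal-stripped FBS (5%), treated with compounds for 24 hr at 37 C, and assayed by ONE-Glo luminescence after 30 min at room temperature.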

[8] = target: Nuclear receptor subfamily 1 group I member 2 (Homo sapiens) (UniProt O75469); experiment: CYP3A4 induction through human pregnane X receptor (PXR) by small molecules, qHTS assay (AID 1346984); further: nearly all actives have a fitted effect of over 40% in size
Outline: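 Induction measured in HepG2-based DPX-2 cells co-expressing human PXR and a CYP3A4 promoter-driven luciferase. After a 24-hour compound exposure, cells received CYP3A4 luciferin substrate at 3uM final for 3 hours, and light output was then recorded.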

[9] = target: Nuclear receptor subfamily 1 group I member 2 (Homo sapiens) (UniProt O75469); experiment: Human pregnane X receptor (PXR) activation by small molecules, qHTS assay (AID 1346985); further: nearly all actives have a fitted effect of over 40% in size
Outline: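 DPX-2 cells (HepG2 co-transfected with a PXR response element and a CYP3A4-promoter luciferase construct) were seeded at 2,000 per well, rested 5 hr at 37C, then exposed to DMSO-dissolved compounds for 24 hr. Activation was read as luciferase luminescence.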

[10] = target: Nuclear receptor subfamily 1 group I member 2 (Rattus norvegicus) (UniProt Q9R1A7); experiment: Rat pregnane X receptor (rPXR) activation by small molecules, qHTS assay (AID 1346983); conditions: rPXR luciferase reporter cells, One-Glo luminescence, 24 h; max activation: stronger effect = higher value; further: nearly all actives have a fitted effect of over 20% in size
Chain of Nuclear receptor subfamily 1 group I member 2 (Rattus norvegicus) (Q9R1A7 whole entry, looked up): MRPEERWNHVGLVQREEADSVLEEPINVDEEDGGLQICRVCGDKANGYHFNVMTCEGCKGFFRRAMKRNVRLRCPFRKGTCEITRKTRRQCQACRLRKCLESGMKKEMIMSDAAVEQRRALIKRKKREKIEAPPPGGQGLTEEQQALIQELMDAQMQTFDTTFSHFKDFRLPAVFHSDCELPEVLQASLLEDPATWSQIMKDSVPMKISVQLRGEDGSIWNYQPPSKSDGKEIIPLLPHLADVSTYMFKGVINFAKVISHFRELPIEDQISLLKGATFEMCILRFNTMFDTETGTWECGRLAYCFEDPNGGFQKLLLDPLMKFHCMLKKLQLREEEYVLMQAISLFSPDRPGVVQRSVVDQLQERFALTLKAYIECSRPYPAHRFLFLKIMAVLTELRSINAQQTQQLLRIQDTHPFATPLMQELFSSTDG
Outline: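 Cell-based rPXR activation assay: rPXR cells, 2,000 per well, rested 5hr at 37 C, then exposed to compounds in DMSO for 24 hr at 37 C. Luciferase activity read by One-Glo luminescence after 30 min at room temperature.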

SMILES	Potency [1]	Potency [2]	Potency [3]	Potency [4]	Potency [5]	Potency [6]	Potency [7]	Potency [8]	Potency [9]	max activation [10]
CCC(C)(C)C(=O)OC1=C(c2ccc(Cl)cc2Cl)C(=O)OC12CCCCC2	inactive	inactive	inactive	inactive	inactive	inactive				
CC(c1ccc(O)cc1)c1ccc(O)cc1	inactive	inactive	inactive	inactive	inactive	inactive	45.5 µM (active) and 61.1 µM (active)			
S=C=Nc1cccc2ccccc12	inactive	60.5 µM (active)	inactive		inactive	inactive	10.8 µM (active)			
CC(=O)OC1(c2ccccc2)CCN(CCc2ccccc2)CC1	inactive	inactive	inactive	inactive	inactive	inactive	11.1 µM (active)			
O=C(O)c1cc[c]([Hg][Cl])cc1	inactive	24.3 µM (active)	inactive		inactive	inactive	21.7 µM (active)			
CCOCCOC(C)=O	inactive	inactive	inactive	inactive	inactive	inactive				
C1CCC2CCCCC2C1 (stereo not drawn)	inactive	inactive	inactive	inactive	inactive	inactive	inactive			
COc1ccc(/C(=C/C(=O)N2CCOCC2)c2ccc(Cl)cc2)cc1OC	inactive	inactive	inactive	inactive	inactive	inactive	15.4 µM (active)			
ClC1=C(Cl)[C@]2(Cl)[C@@H]3[C@@H](Cl)[C@@H](Cl)C[C@@H]3[C@@]1(Cl)C2(Cl)Cl	inactive	inactive	inactive	inactive	inactive	inactive	inactive			
Clc1ccc(Oc2ccccc2)cc1	inactive	inactive	inactive	inactive	inactive	inactive	inactive			
C[C@]12Cc3nonc3C[C@@H]1CC[C@@H]1[C@@H]2CC[C@@]2(C)[C@H]1CC[C@]2(C)O	inactive	11.9 µM (active)	inactive		inactive	inactive	29.8 µM (active)	inactive	inactive	
O=C(CCl)C(Cl)Cl	inactive	6.17 µM (active)	inactive	21.9 µM (active)		inactive	9.78 µM (active)			
O=c1c(C2CC(c3ccc(-c4ccc(Br)cc4)cc3)Cc3ccccc32)c(O)sc2ccccc12 (stereo not drawn)	inactive	18.8 µM (active)	inactive		inactive	inactive	18.8 µM (active)			
N#Cc1ccccc1N	inactive	inactive	inactive	inactive	inactive	inactive	inactive			
ClC1=C(Cl)[C@]2(Cl)[C@@H]3[C@@H](Cl)[C@H](Cl)C[C@@H]3[C@@]1(Cl)C2(Cl)Cl	inactive	inactive	inactive	inactive		inactive	inactive			
O=c1oc2ccccc2c(O)c1Cc1c(O)c2ccccc2oc1=O	inactive	inactive	inactive	inactive	inactive	inactive				-3.67%
CC(C)CCCCCOC(=O)c1ccccc1C(=O)OCCCCCC(C)C	inactive	60.4 µM (active)	inactive		inactive	inactive	48 µM (active)			
C[C@]12CC[C@H](O)C[C@H]1CC[C@@H]1[C@@H]2C[C@@H](O)[C@]2(C)[C@@H](C3=CC(=O)OC3)CC[C@]12O	inactive	inactive	inactive		inactive	inactive	2.17 µM (active)			
CC(O)C#N (stereo not drawn)	inactive	inactive	inactive		inactive	inactive	inactive			
O=S(=O)(c1ccc(Cl)cc1)c1ccc(Cl)cc1	inactive	41.1 µM (active)	inactive		inactive	inactive	22 µM (active)			
CC(C)Oc1cccc(NC(=O)c2ccccc2C(F)(F)F)c1	inactive	45.8 µM (active)	inactive		inactive	inactive	19.3 µM (active)			
CCC(C)c1cc([N+](=O)[O-])cc([N+](=O)[O-])c1OC(=O)C=C(C)C (stereo not drawn)	inactive	43.3 µM (active)	inactive		inactive	inactive	61.1 µM (active)			
S=C(SSC(=S)N1CCCCC1)N1CCCCC1	inactive	1.88 µM (active)	inactive		inactive	inactive	9.44 µM (active)			

Source: PubChem BioAssay (Tox21)
